This passage reports composite z-score and z-score results from PubChem BioAssay.

Experiment [1] in a line: small molecules captured by biotinylated probe aFSTL3 – biochemical, small-molecule microarray, fluorescence 635/667, stem cell growth factor project, primary screen (AID 1064).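 Note: measures binding of the biotinylated anti-FSTL3 antibody to printed compounds.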 The note with it: higher = more signal.
Experiment [2] can be described thus: binders from COS7 lysate, DM2A8 probe, primary screen, torsin A project, cell lysate, small-molecule microarray, fluorescence 635/667 (AID 1065). The note with it: higher = more signal, COS7 lysate expressing mutant human TOR1A.
A short description of experiment [3]: small molecules captured by biotinylated probe aFGF2 – biochemical, small-molecule microarray, fluorescence 635/667, stem cell growth factor project, primary screen (AID 1067).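 Note: measures binding of biotinylated aFGF2 protein to printed compounds on slides; z-score merges feature fluorescence and signal-to-noise across triplicate slides.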 The note with it: higher = more signal.
The nature of experiment [4]: small molecules captured by biotinylated probe aFGF10 – biochemical, small-molecule microarray, fluorescence 635/667, stem cell growth factor project, primary screen (AID 1071).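 Note: score merges 667 nm spot intensity and signal to noise from triplicate slides.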 The note with it: higher = more signal.
The target in experiment [5] is Neurogenic locus notch homolog protein 2 (Homo sapiens) (UniProt Q04721). In words: small molecules binding Notch2 protein – biochemical, small-molecule microarray, 635 nm fluorescence, stem cell growth factors, primary screen (AID 1073). The note with it: higher = more signal.
Sequence of Neurogenic locus notch homolog protein 2 (Homo sapiens) (Q04721 whole entry, looked up, canonical isoform): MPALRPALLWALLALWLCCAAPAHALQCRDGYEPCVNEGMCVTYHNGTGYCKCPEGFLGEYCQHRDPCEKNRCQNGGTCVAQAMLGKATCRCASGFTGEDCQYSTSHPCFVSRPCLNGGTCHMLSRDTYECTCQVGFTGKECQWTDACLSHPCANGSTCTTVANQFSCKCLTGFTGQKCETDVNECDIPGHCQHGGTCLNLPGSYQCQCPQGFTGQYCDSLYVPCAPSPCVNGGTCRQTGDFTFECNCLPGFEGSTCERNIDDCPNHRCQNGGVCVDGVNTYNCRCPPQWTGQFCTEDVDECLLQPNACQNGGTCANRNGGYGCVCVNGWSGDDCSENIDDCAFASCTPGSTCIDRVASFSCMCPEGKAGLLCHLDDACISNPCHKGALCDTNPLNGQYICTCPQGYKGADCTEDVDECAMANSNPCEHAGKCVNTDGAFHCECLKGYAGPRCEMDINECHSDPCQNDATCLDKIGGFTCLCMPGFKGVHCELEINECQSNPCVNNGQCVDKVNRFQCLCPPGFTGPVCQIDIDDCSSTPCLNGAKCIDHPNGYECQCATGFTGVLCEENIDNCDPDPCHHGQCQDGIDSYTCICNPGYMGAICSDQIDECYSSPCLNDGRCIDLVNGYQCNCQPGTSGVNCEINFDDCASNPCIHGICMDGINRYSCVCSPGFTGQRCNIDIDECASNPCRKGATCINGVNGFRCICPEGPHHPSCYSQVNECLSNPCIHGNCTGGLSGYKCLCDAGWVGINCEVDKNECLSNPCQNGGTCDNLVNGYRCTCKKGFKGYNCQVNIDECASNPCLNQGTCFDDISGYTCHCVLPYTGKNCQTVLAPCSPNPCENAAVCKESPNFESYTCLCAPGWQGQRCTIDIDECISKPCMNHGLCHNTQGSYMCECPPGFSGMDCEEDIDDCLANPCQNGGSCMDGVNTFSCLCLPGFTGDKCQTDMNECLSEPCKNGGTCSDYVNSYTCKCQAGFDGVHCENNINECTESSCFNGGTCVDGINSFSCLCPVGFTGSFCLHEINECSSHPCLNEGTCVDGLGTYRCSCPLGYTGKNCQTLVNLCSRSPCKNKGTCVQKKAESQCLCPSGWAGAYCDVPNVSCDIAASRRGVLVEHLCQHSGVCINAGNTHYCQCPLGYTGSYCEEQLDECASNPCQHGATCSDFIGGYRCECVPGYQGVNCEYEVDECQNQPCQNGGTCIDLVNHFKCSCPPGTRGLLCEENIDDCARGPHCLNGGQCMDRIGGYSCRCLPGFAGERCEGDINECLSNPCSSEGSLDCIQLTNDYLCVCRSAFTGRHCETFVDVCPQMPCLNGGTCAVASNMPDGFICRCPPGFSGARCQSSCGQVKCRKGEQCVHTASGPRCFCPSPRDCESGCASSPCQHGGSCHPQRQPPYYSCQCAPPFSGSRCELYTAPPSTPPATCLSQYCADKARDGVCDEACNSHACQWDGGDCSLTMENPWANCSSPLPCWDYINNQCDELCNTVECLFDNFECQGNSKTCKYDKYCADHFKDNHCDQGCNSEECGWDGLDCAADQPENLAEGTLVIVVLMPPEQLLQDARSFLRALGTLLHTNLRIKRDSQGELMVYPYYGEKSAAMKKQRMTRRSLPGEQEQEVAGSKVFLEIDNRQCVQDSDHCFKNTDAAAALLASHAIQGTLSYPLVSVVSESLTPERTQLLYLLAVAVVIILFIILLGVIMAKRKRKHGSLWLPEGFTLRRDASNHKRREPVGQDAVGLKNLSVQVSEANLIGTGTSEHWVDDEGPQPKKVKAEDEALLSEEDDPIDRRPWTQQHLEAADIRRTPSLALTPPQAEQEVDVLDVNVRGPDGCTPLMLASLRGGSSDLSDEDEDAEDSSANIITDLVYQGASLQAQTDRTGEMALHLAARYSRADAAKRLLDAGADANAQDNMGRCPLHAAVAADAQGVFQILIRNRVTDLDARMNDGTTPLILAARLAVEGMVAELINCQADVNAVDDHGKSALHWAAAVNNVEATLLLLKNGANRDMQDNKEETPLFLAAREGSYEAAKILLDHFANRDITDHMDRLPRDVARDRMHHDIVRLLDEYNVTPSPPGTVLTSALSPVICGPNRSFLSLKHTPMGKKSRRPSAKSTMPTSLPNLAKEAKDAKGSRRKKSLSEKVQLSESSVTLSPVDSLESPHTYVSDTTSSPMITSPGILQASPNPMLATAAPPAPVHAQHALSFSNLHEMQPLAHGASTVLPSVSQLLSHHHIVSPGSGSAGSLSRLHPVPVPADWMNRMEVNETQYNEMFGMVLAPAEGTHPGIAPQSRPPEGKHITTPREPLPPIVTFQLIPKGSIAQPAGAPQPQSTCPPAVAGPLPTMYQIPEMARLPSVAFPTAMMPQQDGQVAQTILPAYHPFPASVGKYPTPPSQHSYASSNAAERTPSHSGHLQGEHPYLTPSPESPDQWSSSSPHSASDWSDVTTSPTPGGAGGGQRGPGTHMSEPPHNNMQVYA
The target of experiment [6] is Pro-neuregulin-1, membrane-bound isoform (Homo sapiens) (UniProt Q02297). In words: small molecules binding neuregulin-1 protein – biochemical, small-molecule microarray, fluorescence 635/667, psychiatric disease protein project, primary screen (AID 1075).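 Note: score combines 667 nm spot fluorescence with signal to noise.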 The note with it: NRG1 binding, 635 nm fluorescence, higher = more signal.
Sequence of Pro-neuregulin-1, membrane-bound isoform (Homo sapiens) (Q02297 whole entry, looked up, the tested form may be a part, canonical isoform): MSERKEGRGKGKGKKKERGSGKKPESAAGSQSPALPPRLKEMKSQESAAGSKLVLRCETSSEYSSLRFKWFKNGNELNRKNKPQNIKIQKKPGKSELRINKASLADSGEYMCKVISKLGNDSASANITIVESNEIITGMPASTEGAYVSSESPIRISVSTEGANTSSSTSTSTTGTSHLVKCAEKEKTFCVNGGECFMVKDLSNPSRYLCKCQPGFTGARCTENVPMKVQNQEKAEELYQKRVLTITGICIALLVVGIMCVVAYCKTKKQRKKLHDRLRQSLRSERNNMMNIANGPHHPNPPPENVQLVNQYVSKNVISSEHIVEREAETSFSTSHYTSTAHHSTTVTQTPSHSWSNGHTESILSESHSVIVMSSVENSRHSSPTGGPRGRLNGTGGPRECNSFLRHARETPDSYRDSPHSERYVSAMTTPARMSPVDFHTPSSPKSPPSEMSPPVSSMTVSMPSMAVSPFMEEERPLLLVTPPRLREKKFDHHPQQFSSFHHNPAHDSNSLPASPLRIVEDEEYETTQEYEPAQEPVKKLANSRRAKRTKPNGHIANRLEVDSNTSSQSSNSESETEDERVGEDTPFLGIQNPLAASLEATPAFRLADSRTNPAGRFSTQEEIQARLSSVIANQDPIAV
Experiment [7] has as its system Neuregulin-1 EGF-like domain. In words: small molecules binding NRG1 EGF domain – biochemical, small-molecule microarray, 635 nm fluorescence, primary screen (AID 1081).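 Note: binding of the protein to compounds printed on small-molecule microarray slides.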 The note with it: higher = more signal.
Experiment [8] is described as follows: FRG1 expression reporter modulators in myotubes – cell-based, C2C12 myotubes, firefly/Renilla luciferase, luminescence, FRG1 inhibition for FSHD, primary screen (AID 1084). The note with it: FRG1 promoter luciferase, higher = more signal, called active from +8 up or from −8 down.
A short description of experiment [9]: small molecules captured by biotinylated probe aFST – biochemical, small-molecule microarray, fluorescence 635/667, stem cell growth factor project, primary screen (AID 1086).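 Note: score merges 667 nm fluorescence with signal-to-noise of each printed compound spot.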 To be noted: higher = more signal.
Experiment [10] can be described thus: binders of probe aHhip on microarray, primary screen, stem cell growth factor project, biochemical, small-molecule microarray, fluorescence 635/667 (AID 1087).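 Note: score merges spot fluorescence at 667nm with spot signal to noise ratio.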 To be noted: higher = more signal.
The test system of experiment [11] is PRMT1 (protein arginine N-methyltransferase 1). In words: small molecules binding arginine methyltransferase PRMT1 – biochemical, small-molecule microarray, 635 nm fluorescence, primary screen (AID 1088).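 Note: binding of Prmt1 protein to compounds spotted on small-molecule microarray slides.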 To be noted: higher = more signal.
Experiment [12] is described as follows: growth effects on S. cerevisiae YJM789 – YJM789 clinical isolate, OD600, 24 h, basal, primary screen (AID 1089).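 Note: growth of clinical yeast isolate S. cerevisiae YJM 789 seeded 1000 cells per well; test concentration not given here.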 The note with it: higher = more signal, called active from +8 up or from −8 down.
The nature of experiment [13]: S. pombe growth modifiers, basal conditions – strain 972, OD600, 24 h, no modulator, primary screen (AID 1090).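 Note: basal condition with compound alone and no growth modifier present; test concentration not given here.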 The note with it: S. pombe 972 growth, higher = more signal, called active from +8 up or from −8 down.
The nature of experiment [14]: budding yeast growth modifiers under rapamycin – strain BY4716, OD600, 96 h, primary screen (AID 1091). Note: test concentration not given here. The note with it: S. cerevisiae BY4716 + rapamycin, higher = more signal, called active from +8 up or from −8 down.
Experiment [15] addresses Torsin-1A-interacting protein 2 (Homo sapiens) (UniProt Q8NFQ8). In words: small molecules binding lysate-expressed LULL1 – cell lysate, human LULL1 lysate, 635/667 nm fluorescence, primary screen (AID 1092).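 Note: probe is lysate of COS7 cells overexpressing human LULL1; score merges per-feature 667 nm fluorescence with signal-to-noise.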 To be noted: small-molecule microarray, hLULL1 lysate binding, 635 nm fluorescence; higher = more signal.
A short description of experiment [16]: optical density change of DRC41 E. coli – strain DRC41, OD650, 24 h, E. coli filamentation project, primary screen (AID 1093).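 Note: MC1000 strain lacking acrAB efflux and sulA so SOS filamentation is blocked; test concentration not given here.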 The note with it: E. coli DRC41 growth, higher = more signal, called active from +8 up or from −8 down.
A short description of experiment [17]: probe aLefty2 binding to arrayed compounds – biochemical, biotinylated probe, 635/667 nm fluorescence, primary screen (AID 1094).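 Note: score merges spot fluorescence near 667 nm with spot signal-to-noise ratio.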 To be noted: small-molecule microarray, higher = more signal.
Experiment [18] relates to Noggin (protein binding on small-molecule microarray). In words: small molecules binding Noggin protein – biochemical, 635/667 nm fluorescence, primary screen (AID 1095).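 Note: score merges 667 nm feature fluorescence with signal to noise over triplicate slides.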 To be noted: 635 nm fluorescence, higher = more signal.
Experiment [19] has as its target Neurogenic locus notch homolog protein 3 (Homo sapiens) (UniProt Q9UM47). In words: small molecules binding NOTCH3 protein – biochemical, 635/667 nm fluorescence, primary screen (AID 1096). To be noted: small-molecule microarray, 635 nm fluorescence, higher = more signal.
The nature of experiment [20]: probe aEGFR binding to arrayed compounds – biochemical, biotinylated probe, 635/667 nm fluorescence, primary screen (AID 1097).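 Note: probe is a biotinylated anti-EGFR antibody binding compounds printed on slides; score combines fluorescence near 667 nm and signal to noise of each spot.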 The note with it: small-molecule microarray, higher = more signal.

Calls of active or inactive are those of the source.

Sequence of Torsin-1A-interacting protein 2 (Homo sapiens) (Q8NFQ8 whole entry, looked up): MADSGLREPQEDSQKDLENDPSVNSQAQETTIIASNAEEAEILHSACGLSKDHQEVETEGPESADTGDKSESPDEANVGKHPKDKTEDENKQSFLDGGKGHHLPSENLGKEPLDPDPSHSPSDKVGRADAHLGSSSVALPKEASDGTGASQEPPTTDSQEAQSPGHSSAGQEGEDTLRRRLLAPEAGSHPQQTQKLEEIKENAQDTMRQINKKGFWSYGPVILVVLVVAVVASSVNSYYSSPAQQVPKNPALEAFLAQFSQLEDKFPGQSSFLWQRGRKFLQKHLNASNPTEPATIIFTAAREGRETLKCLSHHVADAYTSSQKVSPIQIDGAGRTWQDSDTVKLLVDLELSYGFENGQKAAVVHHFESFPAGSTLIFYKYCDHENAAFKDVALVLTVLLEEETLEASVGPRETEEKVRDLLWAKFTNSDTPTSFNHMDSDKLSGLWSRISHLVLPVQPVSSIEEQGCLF

Turning to `CC(C)C[C@H]1NC(=O)[C@@H](C)NC(=O)[C@@]23C(=O)N[C@@H](Cc4ccccc4)C2[C@H](C)[C@@]2(C)O[C@H]2C3/C=C/C/C=C\CNC1=O` (stereo not given in full), the composite z-score was -0.112 in experiment [1]; -0.0039 in [2]; -0.185 in experiment [3]; 0.346 in [4]; 0.125 in [5]; 0.483 in experiment [6]. Besides, the composite z-score in [7] was 0.798; in experiment [9], -0.141; in experiment [10], -0.121; in experiment [11], 0.938; in [15], 1.28; in experiment [17], -0.221. The composite z-score was 0.407 in experiment [18], 0.596 in experiment [19] and -0.0615 in [20]. For the same molecule, the z-score was 1.85 (inactive) in experiment [8]; -0.904 (inactive) in [12]; -0.721 (inactive) in experiment [13]; -0.651 (inactive) in experiment [14]; -0.64 (inactive) in experiment [16].

Regarding `C=C(CC1([C@@H](NP(=O)(c2ccccc2)c2ccccc2)[C@H]2C[C@@H]2CCN(C(=O)OCC)S(=O)(=O)c2ccc(C)cc2)CC1)c1ccccc1`, the composite z-score in experiment [1] was 0.0862; in experiment [2], -0.163; in experiment [3] it was 0.226; in [4], 0.821; in [5], 1.67; in [6] it was 1.38. Besides, the composite z-score in experiment [7] is 1.12; in experiment [9], 1.5; in experiment [10] it was 0.128; in experiment [11], -0.362; in experiment [15] it was 2.98; in experiment [17] it was 0.502. Besides, the composite z-score came out at 0.229 in [18], 1.02 in experiment [19] and 0.104 in [20]. In addition, the z-score in experiment [8] is 0.894 (inactive); in experiment [12], 0.585 (inactive); in experiment [13], 0.722 (inactive); in [14] it was 3.51 (inactive); in [16] it was -0.926 (inactive).

Take `C=CC[C@@]12N=C(c3ccc(OCCCO)cc3)O[C@@H]1c1ccccc1N(Cc1ccccc1)C2=O`: the composite z-score came out at 1.16 in [1]; 1.43 in experiment [2]; 0.302 in [3]; 0.524 in [4]; 0.552 in experiment [5]; 1.44 in experiment [6]. Also, the composite z-score was 1.31 in [7]; 2.19 in [9]; 0.145 in [10]; 1.54 in experiment [11]; 3.14 in experiment [15]; 0.145 in experiment [17]. For the same molecule, the composite z-score in [18] stood at 1.72; in experiment [19], 1.08; in [20], 0.0631. For the same molecule, the z-score in experiment [8] was -3.36 (inactive); in experiment [12], -0.965 (inactive); in experiment [13], -1.53 (inactive); in experiment [14], 1.86 (inactive); in [16], 1.12 (inactive).

For `CC(C)C[C@@H]1NC(=O)[C@H]2C[C@@H](C(=O)NCCCCCCNC(=O)CS)[C@@H](c3ccc(O)cc3)N2C1=O`, the composite z-score in experiment [1] was -0.254; in experiment [2], 1.62; in experiment [3] it was -0.0297; in experiment [4], 0.437; in experiment [5], 0.766; in [6], 1.22. Besides, the composite z-score in [7] is 1.34; in [9], 0.665; in experiment [10] it was -0.0296; in experiment [11], 1.54; in experiment [15] it was 2.91; in experiment [17], -0.101. Besides, the results for the composite z-score in experiment [18], in experiment [19] and in experiment [20] were 1.14, 0.589 and -0.0594, respectively. In addition, the z-score is 1.61 (inactive) in [8]; 0.107 (inactive) in experiment [12]; 0.673 (inactive) in [13]; 0.185 (inactive) in [14]; 0.205 (inactive) in [16].

For `C#CCN(C/C=C/c1ccccc1)[C@H](CO[Si](C)(C)C(C)(C)C)c1ccccc1`, the composite z-score in experiment [1] was -0.0528; in [2], -0.0566; in experiment [3], -0.0815; in experiment [4], -0.284; in [5], -1.14; in experiment [6], -0.267. The composite z-score in experiment [7] was -0.497; in [9], -0.363; in [10], -0.0994; in [11], 0.21; in [15] it was 0.433; in experiment [17] it was -0.264. Moreover, the composite z-score was -0.0154 in [18], -0.091 in [19] and -0.21 in experiment [20]. The z-score is -1.27 (inactive) in experiment [8]; 0.253 (inactive) in experiment [12]; -0.121 (inactive) in experiment [13]; 0.0066 (inactive) in experiment [14]; -0.347 (inactive) in experiment [16].
